Experimental data taken from PubChem BioAssay (Tox21).
Records with an inconclusive call do not appear. Activity calls are given as the source filed them. Unless noted, the call rests on the fitted dose curve; in most records, active means well fitted curve in the direction sought with a large enough effect in the repeat runs; inconclusive means weak or mixed curves; inactive means no such curve, though single readings can be large; an effect the other way counts as inactive or inconclusive.

Key:
[1] = qHTS assay to identify aromatase inhibitors - cell viability counter screen (AID 743084);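 further: cells stimulated with testosterone during compound exposure; nearly all actives have a fitted effect of over 55% in size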
[2] = biological target: Aryl hydrocarbon receptor (Homo sapiens) (UniProt P35869); test: qHTS assay to identify small molecule that activate the aryl hydrocarbon receptor (AhR) signaling pathway (AID 743085);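 further: HG2L7.5c1 human HepG2 liver cells with stably integrated DRE-driven firefly reporter; series mostly up to about 70 µM; nearly all actives have a fitted effect of over 15% in size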
Procedure, shortened: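 Measured in HG2L7.5c1 cells: CellTiter-Fluor signal (30 min incubation, 37C) for viability, then luciferase luminescence (30 min, room temperature). Compound contact time was 24 h at 37C, following a 5 h pre-incubation.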

[3] = qHTS assay to identify small molecule that activate the aryl hydrocarbon receptor (AhR) signaling pathway - cell viability counter screen (AID 743086);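 further: HepG2 liver cells carrying the AhR DRE luciferase reporter; series mostly up to about 70 µM; nearly all actives have a fitted effect of over 45% in size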
Procedure, shortened: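 Cytotoxicity counter screen: CellTiter-Fluor signal (30 min, 37 C) in 4000 HepG2 cells/well carrying the DRE-luciferase reporter, following 24 h compound exposure at 37 C.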

[4] = biological target: Peroxisome proliferator-activated receptor gamma (Homo sapiens) (UniProt P37231); test: qHTS assay to identify small molecule agonists of the peroxisome proliferator-activated receptor gamma (PPARg) signaling pathway (AID 743094; active means well fitted activation curve with a large enough effect in the signal ratio in the repeat runs, not every such curve was filed as active; the % refers to the signal ratio)
Procedure, shortened: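 GeneBLAzer PPARg UAS-bla HEK293H cells carrying a stably integrated beta-lactamase reporter were pre-incubated 5 h at 37C, then exposed to compounds in DMSO for 17 h at 37C; LiveBLAzer B/G FRET substrate was added for 1 h at room temperature and fluorescence read.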

[5] = biological target: Peroxisome proliferator-activated receptor gamma (Homo sapiens) (UniProt P37231); test: qHTS assay to identify small molecule antagonists of the peroxisome proliferator-activated receptor gamma (PPARg) signaling pathway (AID 743191; calls by dose curve; further: series mostly up to about 63 µM; nearly all actives have a fitted effect of over 30% in size)
Procedure, shortened: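 Beta-lactamase reporter under UAS control in HEK293H PPARg-bla cells; compound treatment 17 h at 37C. Read-out: fluorescence intensity after 1 h room-temperature incubation with LiveBLAzer B/G FRET substrate.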

[6] = qHTS assay to identify small molecule antagonists of the peroxisome proliferator-activated receptor gamma (PPARg) signaling pathway - cell viability counter screen (AID 743194); further: nearly all actives have a fitted effect of over 55% in size
Procedure, shortened: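 Viability was measured as CellTiter-Glo luminescence in GeneBLAzer PPARg UAS-bla HEK293H cells. These cells had been exposed 17 h at 37 C to compounds together with rosiglitazone at 50 nM final, with the beta-lactamase readout taken in the same wells.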

[7] = qHTS assay for small molecule agonists of the antioxidant response element (ARE) signaling pathway (AID 743202; active means well fitted activation curve with a large enough effect in the signal ratio in the repeat runs, not every such curve was filed as active; the % refers to the signal ratio)
Procedure, shortened: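 Quantitative high-throughput format in HepG2 cells bearing an integrated ARE-beta-lactamase reporter. Compound exposure lasted 16 h at 37 C, and fluorescence was read 2 h after adding LiveBLAzer B/G substrate at room temperature.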

[8] = qHTS assay for small molecule agonists of the antioxidant response element (ARE) signaling pathway - cell viability counter screen (AID 743203; calls by dose curve; further: nearly all actives have a fitted effect of over 55% in size)
Procedure, shortened: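 CellSensor ARE-bla HepG2 cells, 2,000 per well, rested 5 hrs at 37C/5% CO2, then exposed to compound in DMSO for 16 hrs; viability read as CellTiter-Glo luminescence after 30 min at room temperature, in the reporter wells.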

[9] = qHTS assay for small molecule activators of the heat shock response signaling pathway - cell viability counter screen (AID 743209); further: nearly all actives have a fitted effect of over 50% in size
Procedure, shortened: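 CellSensor HSE-bla HeLa cells, plated overnight at 37 C/5% CO2, were exposed to compounds in DMSO for 5 h at 37 C. Viability was then read in the same wells by CellTiter-Glo luminescence after 30 min at room temperature.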

[10] = qHTS assay for small molecule activators of the heat shock response signaling pathway (AID 743210; active means well fitted activation curve with a large enough effect in the signal ratio in the repeat runs, with a control signal flat, not every such curve was filed as active; the % refers to the signal ratio;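 further: HeLa cells with beta-lactamase reporter driven by heat shock elements; series mostly up to about 63 µM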)
Procedure, shortened: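 HeLa HSE-bla cells, overnight plating; cpd in DMSO 5 h, 37 C; LiveBLAzer B/G FRET substrate 2.5 h RT; fluorescence intensity read.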
On the % scale 0 is the no-effect control and ±100 the full control effect.

Chain of Peroxisome proliferator-activated receptor gamma (Homo sapiens) (P37231 whole entry, looked up): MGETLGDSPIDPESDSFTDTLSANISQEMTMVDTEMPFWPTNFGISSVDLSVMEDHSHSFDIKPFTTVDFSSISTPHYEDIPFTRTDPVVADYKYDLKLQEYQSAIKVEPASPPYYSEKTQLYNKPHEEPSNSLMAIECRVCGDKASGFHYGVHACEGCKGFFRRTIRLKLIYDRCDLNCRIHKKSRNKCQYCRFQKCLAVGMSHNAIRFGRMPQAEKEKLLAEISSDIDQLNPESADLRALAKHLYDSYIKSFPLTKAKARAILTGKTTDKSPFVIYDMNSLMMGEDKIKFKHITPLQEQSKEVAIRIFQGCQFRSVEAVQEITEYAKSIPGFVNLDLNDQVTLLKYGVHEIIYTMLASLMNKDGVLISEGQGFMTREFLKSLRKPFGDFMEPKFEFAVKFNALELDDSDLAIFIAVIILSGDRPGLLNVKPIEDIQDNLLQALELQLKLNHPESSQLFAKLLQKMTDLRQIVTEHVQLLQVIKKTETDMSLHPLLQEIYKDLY
Chain of Aryl hydrocarbon receptor (Homo sapiens) (P35869 whole entry, looked up): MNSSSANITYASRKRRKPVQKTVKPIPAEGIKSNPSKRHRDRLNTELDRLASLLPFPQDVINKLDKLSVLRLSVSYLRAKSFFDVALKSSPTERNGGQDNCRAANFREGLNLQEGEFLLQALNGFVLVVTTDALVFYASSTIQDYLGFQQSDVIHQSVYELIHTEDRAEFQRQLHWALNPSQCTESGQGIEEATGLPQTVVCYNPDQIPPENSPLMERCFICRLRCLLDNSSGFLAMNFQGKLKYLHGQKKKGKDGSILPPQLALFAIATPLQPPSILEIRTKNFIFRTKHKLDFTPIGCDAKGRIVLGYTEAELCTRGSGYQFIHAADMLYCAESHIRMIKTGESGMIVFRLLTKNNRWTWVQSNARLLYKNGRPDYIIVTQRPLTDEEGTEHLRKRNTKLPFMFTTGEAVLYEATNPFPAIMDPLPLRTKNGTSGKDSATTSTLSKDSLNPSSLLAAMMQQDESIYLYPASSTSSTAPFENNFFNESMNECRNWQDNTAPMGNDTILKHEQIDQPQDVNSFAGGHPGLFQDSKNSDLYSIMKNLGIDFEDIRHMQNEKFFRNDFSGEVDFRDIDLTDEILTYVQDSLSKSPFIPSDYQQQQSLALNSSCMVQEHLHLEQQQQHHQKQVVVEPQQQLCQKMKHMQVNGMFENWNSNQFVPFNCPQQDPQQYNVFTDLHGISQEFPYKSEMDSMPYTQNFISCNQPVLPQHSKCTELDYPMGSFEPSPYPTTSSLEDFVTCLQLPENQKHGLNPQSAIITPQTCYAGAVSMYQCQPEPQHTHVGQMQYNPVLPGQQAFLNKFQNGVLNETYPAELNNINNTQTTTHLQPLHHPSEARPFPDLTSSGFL

O=C(CS(=O)Cc1ccco1)NC/C=C\COc1cc(CN2CCCCC2)ccn1 (configuration not stated)
inactive: Potency [1] | Potency [2] | Potency [3] | outcome [4] | Potency [5] | outcome [6] | Potency [7] | outcome [8] | outcome [9] | outcome [10]

CCOC(=O)c1ncn2c1CN(C)C(=O)c1cc(F)ccc1-2
inactive: Potency [1] | Potency [2] | Potency [3] | outcome [4] | Potency [5] | outcome [6] | Potency [7] | outcome [8] | outcome [9] | outcome [10]

CC(CO)c1ccccc1 (configuration not stated)
inactive: Potency [1] | Potency [2] | Potency [3] | outcome [4] | Potency [5] | outcome [6] | Potency [7] | outcome [8] | outcome [9] | outcome [10]

Cc1c(I)c(=O)n(-c2ccccc2)n1C
inactive: Potency [1] | Potency [2] | Potency [3] | outcome [4] | Potency [5] | outcome [6] | Potency [7] | outcome [8] | outcome [9] | outcome [10]

CC(C)N(c1ccccc1)C(C)C
inactive: Potency [1] | Potency [2] | Potency [3] | outcome [4] | Potency [5] | outcome [6] | Potency [7] | outcome [8] | outcome [9] | outcome [10]

COc1ccc(C2CNC(=O)C2)cc1OC1CCCC1 (configuration not stated)
inactive: Potency [1] | Potency [2] | Potency [3] | outcome [4] | Potency [5] | outcome [6] | Potency [7] | outcome [8] | outcome [9]

Cc1cc2cc3c(C)cc(=O)oc3c(C)c2o1
inactive: Potency [1] | Potency [2] | Potency [3] | outcome [4] | Potency [5] | outcome [6] | Potency [7] | outcome [8] | outcome [9]

ClCCCl
inactive: Potency [1] | Potency [2] | Potency [3] | outcome [4] | Potency [5] | outcome [6] | Potency [7] | outcome [8] | outcome [9]

CN1C(C)(C)CCCC1(C)C
inactive: Potency [1] | Potency [2] | Potency [3] | outcome [4] | Potency [5] | outcome [6] | Potency [7] | outcome [8] | outcome [9] | outcome [10]

Cc1ccc(C=O)cc1C
inactive: Potency [1] | Potency [2] | Potency [3] | outcome [4] | Potency [5] | outcome [6] | Potency [7] | outcome [8] | outcome [9] | outcome [10]

C[C@H](N)[C@H](O)c1cccc(O)c1
inactive: Potency [1] | Potency [2] | Potency [3] | outcome [4] | Potency [5] | outcome [6] | Potency [7] | outcome [8] | outcome [9]

COCCOCCOCCOCCOCCO
inactive: Potency [1] | Potency [2] | Potency [3] | outcome [4] | Potency [5] | outcome [6] | Potency [7] | outcome [8] | outcome [9]

C[C@H](CCC(=O)O)[C@H]1CC[C@H]2[C@@H]3C(=O)C[C@@H]4CC(=O)CC[C@]4(C)[C@H]3CC(=O)[C@]12C
inactive: Potency [1] | Potency [2] | Potency [3] | outcome [4] | Potency [5] | outcome [6] | Potency [7] | outcome [8] | outcome [9] | outcome [10]

C=C1CC/C=C(\C)CC[C@@H]2[C@@H]1CC2(C)C
inactive: Potency [1] | Potency [2] | Potency [3] | outcome [4] | Potency [5] | outcome [6] | outcome [8] | outcome [9] | outcome [10]

O=C(O)CCSSCCC(=O)O
inactive: Potency [1] | Potency [2] | Potency [3] | outcome [4] | Potency [5] | outcome [6] | Potency [7] | outcome [9] | outcome [10]

CC(C)C(=O)OCCc1ccccc1
inactive: Potency [1] | Potency [2] | Potency [3] | outcome [4] | Potency [5] | outcome [6] | outcome [8] | outcome [9] | outcome [10]

CCOCCOCCOCC
inactive: Potency [1] | Potency [2] | Potency [3] | outcome [4] | Potency [5] | outcome [6] | outcome [8] | outcome [9] | outcome [10]

CC(C)(C)NC(N)=O
inactive: Potency [1] | Potency [2] | Potency [3] | outcome [4] | Potency [5] | outcome [6] | outcome [8] | outcome [9] | outcome [10]

C=COCCOCCOCCOC=C
inactive: Potency [1] | Potency [2] | Potency [3] | outcome [4] | Potency [5] | outcome [6] | outcome [8] | outcome [9]

CC(=O)c1sc(C)nc1C
inactive: Potency [1] | Potency [2] | Potency [3] | outcome [4] | Potency [5] | outcome [6] | outcome [8] | outcome [9] | outcome [10]

O=C(OCc1ccccc1)C(=O)OCc1ccccc1
inactive: Potency [1] | Potency [2] | Potency [3] | outcome [4] | Potency [5] | outcome [6] | outcome [8] | outcome [9]

CC(COC(C)(C)C)OCCCO (configuration not stated)
inactive: Potency [1] | Potency [2] | Potency [3] | outcome [4] | Potency [5] | outcome [6] | Potency [7] | outcome [8] | outcome [9] | outcome [10]

CC(=O)Nc1ccc(S(=O)(=O)Nc2ccc([N+](=O)[O-])cc2)cc1
inactive: Potency [1] | Potency [2] | Potency [3] | outcome [4] | Potency [5] | outcome [6] | outcome [8] | outcome [9]

O=S(O)(O)=S
inactive: activity change, negative = cytotoxicity [1] 0.159% [at 8.47 µM] | activation [2] -4.49% [at 8.47 µM] | viability change, negative = cytotoxic [3] -5.98% [at 8.47 µM] | activation [4] 0.645% [at 7.08 µM] | ratio activity, negative = inhibition [5] 10.9% [at 5.95 µM] | activity change, negative = cytotoxicity [6] -0.949% [at 5.95 µM] | activation [7] -7.19% [at 8.36 µM] | activity change, negative = cytotoxicity [9] 5.21% [at 5.95 µM] | activation [10] -0.665% [at 5.95 µM]

CC(CC=O)CCCC(C)(C)O (configuration not stated)
inactive: Potency [1] | Potency [2] | Potency [3] | outcome [4] | Potency [5] | outcome [6] | Potency [7] | outcome [8] | outcome [9] | outcome [10]

CN=C(NC#N)Nc1ccc(C2=NNC(=O)CC2C)cc1 (configuration not stated)
inactive: Potency [1] | Potency [2] | Potency [3] | outcome [4] | Potency [5] | outcome [6] | Potency [7] | outcome [8] | outcome [9] | outcome [10]
